Source: PubChem
CHRM1 PAM – potentiates human M1 receptor response to acetylcholine; CHO-K1 hM1, Fluo-8 calcium fluorescence, ACh EC20; 0% = ACh EC20, 100% = maximal ACh; activation, % at 3 µM; 0.088% of 360,000 active; in the data active means activation above about 19%, passing the limit was not always enough
Target sequence (P11229 whole entry, looked up): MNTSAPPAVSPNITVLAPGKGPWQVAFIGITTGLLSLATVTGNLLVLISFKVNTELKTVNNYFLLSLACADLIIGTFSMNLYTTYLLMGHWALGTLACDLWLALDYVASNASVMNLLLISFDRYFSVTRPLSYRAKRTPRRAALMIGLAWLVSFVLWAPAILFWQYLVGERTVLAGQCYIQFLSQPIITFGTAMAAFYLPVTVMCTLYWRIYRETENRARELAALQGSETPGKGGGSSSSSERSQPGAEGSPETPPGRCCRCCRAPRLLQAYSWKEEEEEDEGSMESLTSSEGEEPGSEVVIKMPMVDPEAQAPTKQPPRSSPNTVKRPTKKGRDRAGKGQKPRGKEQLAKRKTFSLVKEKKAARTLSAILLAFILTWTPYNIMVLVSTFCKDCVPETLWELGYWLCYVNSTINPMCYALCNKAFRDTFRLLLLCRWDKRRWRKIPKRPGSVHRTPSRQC
M1 ag – agonists of human M1 muscarinic receptor; AID 588814; P11229; CHO-K1 hM1, Fluo-8 calcium fluorescence, agonist mode; 0% DMSO, 100% acetylcholine EC100; 0.33% of 360,000 active; activation, % at 3 µM;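 active means activation above the run's mean compound activation plus 3 SD, cut at about 16% in these data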;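 further: peak over basal fluorescence ratio within a 140 s kinetic read after compound addition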
M1 ag parental – counter-screen for M1 agonists: effect in parental CHO-K1 cells; 0.48% of 360,000 active; Fluo-8 calcium fluorescence; scaled to maximal ATP response, vehicle zero; AID 602248; activation, % at 3 µM; in the data active means activation above about 15%;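 further: untransfected CHO-K1 host cells lacking M1 receptor as counterscreen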
M1 antag – human CHRM1 antagonism; P11229; CHO-K1 hM1, Fluo-8 calcium fluorescence, ACh EC80 antagonist; inhibition, % at 3 µM; 1.3% of 360,000 active;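 active means percent inhibition above its own plate's cutoff, namely the mean of that plate's compound wells plus 3 SD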;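 further: peak over basal fluorescence ratio during 140 s after agonist addition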
CHO-K1 Ca antag – nonselective inhibitor or artifact in parental CHO-K1 cells | AID 602250 | 0.6% of 360,000 active | ATP-induced calcium, Fluo-8 fluorescence | inhibition, % at 3 µM;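 active means inhibition above a per-plate cutoff, the plate's mean sample inhibition plus 3 SD, cut at about 24% in these data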
CHO-K1 Ca PAM – counter-screen for M1 PAMs: effect in parental CHO-K1 cells; ATP EC20, Fluo-8 calcium fluorescence; 0% at ATP EC20, 100% at ATP max; activation, % at 3 µM; 0.02% of 360,000 active;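 active means activation above the run cutoff, the mean activation of all test compounds plus 3 SD, cut at about 40% in these data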;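 further: peak over basal fluorescence ratio in a 140 s read after ATP addition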
Hits are given with their value; 0 = inactive. Hits are enriched below; roughly 2.3% of the tested compounds scored in any of these assays.

SMILES | CHRM1 PAM | M1 ag | M1 ag parental | M1 antag | CHO-K1 Ca antag | CHO-K1 Ca PAM
CCCCc1nc(NCCN2CCOCC2)c(C#N)c2c1COC(C)(C)C2 | 0 | 0 | 0 | 0 | 24.8 | 0
COc1ccc(C(=O)CSc2nnc(CNC(=O)c3ccco3)n2C)cc1 | 0 | 0 | 0 | 0 | 0 | 0
COc1ccccc1N1CCN(CC(=O)Nc2ccccc2C(=O)NCCc2ccccc2)CC1 | 0 | 0 | 0 | 29 | 0 | 0
CC(=O)N1CCc2cc(S(=O)(=O)NC3CCCc4ccccc43)ccc21 (centres undefined) | 0 | 0 | 0 | 0 | 34 | 0
Nc1cc(-c2ccccc2)n2c(n1)nc1ccccc12 | 0 | 0 | 0 | 92 | 0 | 0
CCCCn1nnnc1C(c1ccc(OC)cc1)N1CCN(C/C=C/c2ccccc2)CC1 (centres undefined) | 0 | 0 | 0 | 55 | 0 | 0
CC(C)C(O)(C#CCN1CCCCC1)c1ccccc1 (centres undefined) | 0 | 0 | 0 | 99 | 0 | 0
Cc1ccc(C(=O)Nc2cccc(C(F)(F)F)c2)cc1NC(=O)c1c[nH]c2cc(C(F)(F)F)ccc2c1=O | 0 | 0 | 0 | 0 | 0 | 0
Cc1ccc(N2C(=O)C(CN3CCCC3)C2c2ccccc2)cc1 (centres undefined) | 0 | 0 | 0 | 25.1 | 0 | 0
CCc1nc2ccc(C(=O)N(C)CCCN(C)C)cn2c1N(C=O)CCC(C)C | 0 | 0 | 0 | 0 | 0 | 0
c1ccc(C2[C@H]3CN(CC4CCCCC4)[C@H](c4ccccc4)C34CC2(c2cccnc2)C4)cc1 (some centres undefined) | 0 | 0 | 0 | 74 | 0 | 0
COc1ccc(S(=O)(=O)NCC2CCCN(Cc3ccccc3Cl)C2)cc1 (centres undefined) | 0 | 0 | 0 | 51 | 0 | 0
COc1ccc2cc1Oc1ccc(cc1)C[C@H]1c3c(cc4c(c3Oc3cc5c(cc3OC)CCN(C)[C@@H]5C2)OCO4)CCN1C | 0 | 0 | 0 | 0 | 0 | 0
C#CCOCCOCCOCCNc1nc(N2CCN(C(=O)CCCCCCCCCCNC(=O)[C@@H](CCC(=O)O)n3cc(CCCCCN)nn3)CC2)nc(N2CCN(C(=O)CCCCCCCCCCNC(=O)[C@H]([C@@H](C)CC)n3cc(CCCCCN)nn3)CC2)n1 | 0 | 18 | 0 | 0 | 0 | 0
COC(=O)c1ccc(OC(=O)CCN2c3ccccc3Sc3ccccc32)cc1 | 0 | 0 | 0 | 0 | 0 | 0
O=C(Nc1ccc(N2CCN(C(=O)c3ccccc3)CC2)c(Cl)c1)c1ccc(Br)o1 | 0 | 0 | 0 | 0 | 0 | 0
CN(C(=O)COC(=O)c1ccc(CN2CCCC2=O)cc1)c1ccccc1 | 0 | 0 | 0 | 68 | 0 | 0
Cc1csc2ncc(C(=O)NC(C)c3ccccc3)c(=O)n12 (centres undefined) | 0 | 0 | 16 | 0 | 0 | 0
CCC(C)NC(=O)c1c(N)n(/N=C/c2cccnc2)c2nc3ccccc3nc12 (centres undefined) | 0 | 0 | 0 | 0 | 25 | 0
COc1ccc(N2CCN(C(=O)CCc3nnc4ccc(N5CCCC5)nn34)CC2)cc1 | 0 | 0 | 0 | 0 | 0 | 0
Cc1ccc(C)c(NC(=O)C(NCC(C)(C)N2CCOCC2)c2ccccc2)c1 (centres undefined) | 0 | 0 | 0 | 92 | 0 | 0
COc1ccc2c(c1)cc(C(=O)N[C@@H](CCSC)C(=O)N1CCC[C@H]1C(=O)O)n2C | 0 | 0 | 0 | 0 | 0 | 0
COc1cccc(NC(=O)N(C)C[C@H]2Oc3cc(Br)ccc3S(=O)(=O)N([C@H](C)CO)C[C@H]2C)c1 | 0 | 0 | 0 | 20 | 28 | 0
Nc1ccc(/C=C/C(=O)c2cccs2)cc1 | 0 | 0 | 22.1 | 0 | 0 | 0
CCN1C[C@@H]2[C@@H]3C(=O)N(Cc4ccccc4)C(=O)[C@@H]3[C@](Cc3ccccc3)(C(=O)OC)N2C1=NC | 0 | 0 | 0 | 0 | 0 | 0
SMILES | CHRM1 PAM | M1 ag | M1 ag parental | M1 antag | CHO-K1 Ca antag | CHO-K1 Ca PAM
CCCCc1cc(O)c(CCCC)c(O)c1 | 0 | 55.2 | 47.2 | 51.3 | 48.1 | 0
CCCOc1ccc(Cn2cnc3ccccc32)cc1 | 0 | 0 | 0 | 0 | 25 | 0
CCCCn1c(N)c(N(C(=O)CSc2nnc(C)n2-c2ccccc2)C2CCCC2)c(=O)[nH]c1=O | 0 | 0 | 0 | 0 | 0 | 0
COc1ccc(CCNC(=O)CN2C(=O)NC(C)(c3ccc([N+](=O)[O-])cc3)C2=O)cc1 (centres undefined) | 0 | 0 | 0 | 0 | 0 | 0
COc1ccc(-c2nnc3ccc(SCC(=O)Nc4nccs4)nn23)cc1OC | 0 | 0 | 0 | 0 | 0 | 0
Cc1[nH]c(=S)[nH]c(=O)c1Cc1ccccc1 | 0 | 0 | 0 | 0 | 0 | 0
O=C(COc1ccccc1)NCC(=O)N/N=C/c1cc(Br)ccc1OCc1ccccc1 | 0 | 0 | 0 | 0 | 0 | 0
CCNc1cc(O)ccc1C | 0 | 0 | 0 | 0 | 0 | 0
Cc1cc(C)n(CC(=O)c2cccc([N+](=O)[O-])c2)n1 | 0 | 0 | 17 | 0 | 0 | 0
CCOc1ccc2oc(C(=O)NCC3CCCO3)c(C)c2c1 (centres undefined) | 0 | 0 | 0 | 25 | 0 | 0
CCCCCn1nc(C(=O)OCC(=O)c2c(N)n(C)c(=O)n(C)c2=O)c2ccccc2c1=O | 0 | 0 | 0 | 0 | 0 | 0
CN(C)c1ccc(NC(=O)C[n+]2ccccc2)cc1 | 0 | 0 | 0 | 0 | 0 | 0
Cc1cc(C)cc(C(=O)N2CCCCCC2)c1 | 0 | 0 | 0 | 0 | 0 | 0
Cc1cc(/C=C(/C#N)c2cccc(F)c2)c(C)n1-c1cccnc1 | 0 | 0 | 0 | 34 | 0 | 0
C[C@@H]1OC(C2CCCCC2)N(C)[C@H]2C[C@H]3c4[nH]c5ccccc5c4CCN3C[C@@H]12 (some centres undefined) | 0 | 0 | 0 | 0 | 24.2 | 0
COc1cc(NC(=O)CCl)ccc(=O)c1 | 0 | 0 | 0 | 0 | 0 | 0
O=C(NC1CCSc2ccccc21)c1cccc(OC(F)F)c1 (centres undefined) | 0 | 0 | 0 | 0 | 0 | 0
O=C(c1ccccc1)c1c2c(cc3sc4ccccc4[n+]13)-c1cccc3cccc-2c13 | 0 | 34.3 | 24.2 | 45.5 | 24.1 | 0
O=[N+]([O-])c1cccc(-c2ccn[nH]2)c1 | 30.6 | 0 | 0 | 0 | 0 | 0
CC(C)(C)C1=CC(O)(c2ccccc2)C=C(C(C)(C)C)C1=O | 0 | 0 | 0 | 0 | 0 | 0
COc1ccc(N(Cc2ccccc2)C(=O)CSc2nnc(Cn3nnc4ccccc43)o2)cc1 | 0 | 0 | 0 | 0 | 0 | 0
